{"source": "PubChem BioAssay AID1347426", "about": "(Functional Genomics Laboratory (NCATS/FGL), 2020)", "note": "The campaign covered roughly 31,000 sequences. About 1,400 (4.5%) were called active. This is one part of a sample in which actives are shown more often than they occur. Values without a mark were called inactive.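 Rule for the calls: active = median seed-adjusted z-score above 1 or below -1; inactive = the rest.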"}
{"experiment": "Novel Modifiers of Survival Motor Neuron (SMN) Protein: Gene Identification via Genome-wide siRNA Screen;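 note: luminescence tracks full-length SMN protein made from the SMN2 reporter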", "conditions": "HEK293T SMN2-luciferase reporter, siRNA knockdown, 72 h; actives lie on both sides", "summary_of_the_method": "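Luciferase signal, proportional to full-length SMN made from an SMN2 cDNA reporter in stable HEK293T cells, was read 72 h after siRNA reverse transfection. Values were expressed as MAD scores after non-targeting-control normalization and log10 conversion; seed analysis flagged off-targets.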"}
{"sequence": "GCUCCGAAGUGGUGAUCAATT against CHRM1", "median seed-adjusted z-score": "1.1 (active)"}
{"sequence": "CCAGCAUCCCUAGCUCAGATT against SYVN1", "median seed-adjusted z-score": "-1.41 (active)"}
{"sequence": "GGAUUCAUCCUUACCCUCATT against PPP2R4", "median seed-adjusted z-score": 0.318}
{"sequence": "GCACAAAUCUCAAUAUUCATT against GPSM3", "median seed-adjusted z-score": -0.641}
{"sequence": "GUGCUUCAGUAGGUAUGUATT against ASNS", "median seed-adjusted z-score": "-1.1 (active)"}
{"sequence": "GAAAAAGGGUCACCAGAAATT against TSG101", "median seed-adjusted z-score": "1.48 (active)"}
{"sequence": "CAGUCAAUGUUGUUCAGUUTT against GARS", "median seed-adjusted z-score": 0.138}
{"sequence": "GGCCUAUUUCCAAACCGAUTT against RICS", "median seed-adjusted z-score": 0.665}
{"sequence": "GCACUGUCUACAUCCCUGATT against RHCG", "median seed-adjusted z-score": 0.375}
{"sequence": "CAACAAAAGUUUCAUGCUATT against STK35", "median seed-adjusted z-score": 0.519}
{"sequence": "GGAAGGACUGCGAACCUUATT against POLM", "median seed-adjusted z-score": "-1.55 (active)"}
{"sequence": "CGAGUGAAAGAAUCAAUAUTT against OXSR1", "median seed-adjusted z-score": -0.0682}
{"sequence": "AAGAAGAAGUGGACACUGATT against FGFRL1", "median seed-adjusted z-score": -0.111}
{"sequence": "GCAUUGCCGAGAUCCAUGATT against PIK3R2", "median seed-adjusted z-score": 0.421}
{"sequence": "CCAUAACCUUAUUGACGCATT against LRFN4", "median seed-adjusted z-score": -0.076}
{"sequence": "GGAAAGGUCUAGAUCAGGATT against SEL1L2", "median seed-adjusted z-score": -0.342}
{"sequence": "GGAGAUUAGCAAGACCAUUTT against HOXC10", "median seed-adjusted z-score": 0.000966}
{"sequence": "ACUGGACAGUGGUAUCAGATT against UBASH3A", "median seed-adjusted z-score": "-1.1 (active)"}
{"sequence": "GGAACAGGAUGAAUAUGCATT against HADHB", "median seed-adjusted z-score": -0.188}
{"sequence": "GGGAUUCCAUUGACCAGAATT against PLCG2", "median seed-adjusted z-score": 0}
{"sequence": "GGGUCAUCUAUAUCCGCAATT against GPR132", "median seed-adjusted z-score": 0}
{"sequence": "CUCUCUCUGCAACACCUUUTT against SLC39A3", "median seed-adjusted z-score": 0.0298}
{"sequence": "GCAUUUACACUGUAUAUUATT against POU4F2", "median seed-adjusted z-score": "1.46 (active)"}
{"sequence": "CGAUUUGAAGGUCCAUAUATT against DNAJC2", "median seed-adjusted z-score": -0.0357}
{"sequence": "GUUCGAAUCAAGAACCCUATT against NT5C3", "median seed-adjusted z-score": -0.456}
{"sequence": "CGAUCCUAUUCGAUGAGAATT against GRM5", "median seed-adjusted z-score": -0.227}
{"sequence": "CCACAUCUCUACUCGUGAATT against ULK4", "median seed-adjusted z-score": 0.0834}
{"sequence": "GGUCAAAGAGUUAUAGAUUTT against MKKS", "median seed-adjusted z-score": "1.03 (active)"}
{"sequence": "GGUGUAUGCUGAGGUGAAATT against EIF2C1", "median seed-adjusted z-score": 0.215}
{"sequence": "UGCUCGUGCUCGUUCCAAATT against ING4", "median seed-adjusted z-score": -0.152}
{"sequence": "CGCUCAUGGACUUCGCCUATT against ZBTB7A", "median seed-adjusted z-score": -0.344}
{"sequence": "CAUUGAGACCUAUCUGCUATT against MYH11", "median seed-adjusted z-score": 0}
{"sequence": "GCAUGGUCUUUCUACUUGUTT against TUBB2A", "median seed-adjusted z-score": "1.03 (active)"}
{"sequence": "GUAGGUGAGUGGAAAUUCATT against DRD2", "median seed-adjusted z-score": -0.0273}
{"sequence": "CGUGGACAGCUGCAGAAAATT against EDIL3", "median seed-adjusted z-score": 0}
{"sequence": "GAACACUCUAUGUCUAAUATT against MYNN", "median seed-adjusted z-score": 0.0702}
{"sequence": "AACUCGCAGUGGUUCAAUUTT against TXNDC8", "median seed-adjusted z-score": -0.281}
{"sequence": "CCUGGACCCUGAACUCACATT against LILRA4", "median seed-adjusted z-score": 0.109}
{"sequence": "GAAUUACAGUGACAGUUCATT against AP3M1", "median seed-adjusted z-score": 0}
{"sequence": "GCACUAAUCUGCAAACUGUTT against SPTB", "median seed-adjusted z-score": 0.153}
{"sequence": "GUAGGACUCUCAUUCGGGATT against CCND1", "median seed-adjusted z-score": -0.912}
{"sequence": "GGUCUGUUCUUCUUACAGATT against PRKCB1", "median seed-adjusted z-score": 0.0463}
{"sequence": "GCCUGUGAAUGUCCGAGAATT against AARSD1", "median seed-adjusted z-score": -0.156}
{"sequence": "GGCUUAUUGGAGCUCUUAATT against CSE1L", "median seed-adjusted z-score": 0.425}
{"sequence": "CUAGCAACAUGGACAUAUUTT against STS", "median seed-adjusted z-score": -0.392}
{"sequence": "GGUCCCUGUUGAGAAACGATT against TOP1", "median seed-adjusted z-score": 0.0303}
{"sequence": "GCAUGGUAAUUUAUAGUUUTT against NGF", "median seed-adjusted z-score": -0.325}
{"sequence": "ACAAUGAAGUUCUCCCUGATT against PCGF1", "median seed-adjusted z-score": 0.508}
{"sequence": "GGUUAGCUUAUGUUACAUATT against E2F3", "median seed-adjusted z-score": -0.215}
{"sequence": "GGUUGACAAAUGCAGGAUATT against RIOK2", "median seed-adjusted z-score": -0.16}
{"sequence": "AGGAAGAAUUUAAUCCUGATT against CYP26A1", "median seed-adjusted z-score": 0.0569}
{"sequence": "CGGGAAGAAUCAAAGUCGATT against KRT23", "median seed-adjusted z-score": -0.0696}
{"sequence": "CAGGCUACAGUGAACAGAATT against GNL1", "median seed-adjusted z-score": 0.154}
{"sequence": "GAUUACUGGUGCGAUGUUATT against L3MBTL4", "median seed-adjusted z-score": -0.189}
{"sequence": "CCAAUACAGUGGAACCUAUTT against ATXN1", "median seed-adjusted z-score": -0.024}
{"sequence": "GGACGGCUUUCUGCAAAGATT against GLRA2", "median seed-adjusted z-score": -0.927}
{"sequence": "CCAUGACACGGUCCUCCAATT against ICAM2", "median seed-adjusted z-score": 0.269}
{"sequence": "GGGAUAAAUUUGACGUGGATT against SPAG1", "median seed-adjusted z-score": 0.413}
{"sequence": "GUGUCUGGAUUUUCACUGATT against F11", "median seed-adjusted z-score": -0.0319}
{"sequence": "CGGUAUAAUCGGAAUCGGATT against MKI67IP", "median seed-adjusted z-score": 0.426}
{"sequence": "GGAUAAUCGACACUCUGGATT against MATN3", "median seed-adjusted z-score": 0.0972}
{"sequence": "GGAGUUACGAUAGCCGGAATT against DIAPH1", "median seed-adjusted z-score": 0.145}
{"sequence": "GGGUCAUCCGAGAAAAGAATT against ADAMTS17", "median seed-adjusted z-score": 0.257}
{"sequence": "AGAGGAACUUUAUUCUUGATT against HNRNPUL2", "median seed-adjusted z-score": -0.0273}
{"sequence": "CCGUCGAAUUUGAAGGUGATT against SULF1", "median seed-adjusted z-score": -0.128}
{"sequence": "GCAUGUACGACCAAUGUAATT against NR3C1", "median seed-adjusted z-score": -0.47}
{"sequence": "AGACCUAGCUUUAGCACAATT against ZFAND2B", "median seed-adjusted z-score": 0}
{"sequence": "GGAUGGGAACAACCCUGCATT against HMGN4", "median seed-adjusted z-score": -0.0471}
{"sequence": "GCCUCACCUCAAUUGCAAATT against ANP32D", "median seed-adjusted z-score": -0.714}
{"sequence": "GGUGACCGGUUACUUGGGATT against FFAR1", "median seed-adjusted z-score": 0.248}
{"sequence": "ACAUGAUCUUGGACCUGGATT against CSNK2B", "median seed-adjusted z-score": "-1.62 (active)"}
{"sequence": "AGUGUACAAUCGAUAAAAATT against ESR2", "median seed-adjusted z-score": "-1.1 (active)"}
{"sequence": "CUACUACUUUAAUCCCUAATT against FDFT1", "median seed-adjusted z-score": -0.143}
{"sequence": "UGAUAAGGAUAACAAGAGATT against CAMP", "median seed-adjusted z-score": -0.622}
{"sequence": "CAUCCAGUCUGUAUACGAATT against ACLY", "median seed-adjusted z-score": 0.478}
{"sequence": "GCAAUUCCCAAGAUCCUUATT against LAMB1", "median seed-adjusted z-score": "1.07 (active)"}
{"sequence": "GCCCAUAUUUCAUCGUGUATT against NPY", "median seed-adjusted z-score": -0.0606}
{"sequence": "AGAUAAAGCGAUCUAAACUTT against ASCC3", "median seed-adjusted z-score": -0.192}
{"sequence": "CCAAAAUGUUUCAUCCAAATT against UBE2B", "median seed-adjusted z-score": 0.333}
{"sequence": "GUGCUACAAUUGUACAGUATT against CREM", "median seed-adjusted z-score": "-2.37 (active)"}
{"sequence": "GAAUUCACCAUUCAAGUAATT against SCYL3", "median seed-adjusted z-score": 0.665}
{"sequence": "CAGUGUCCCUAUGAAGGGATT against SRMS", "median seed-adjusted z-score": "-1.58 (active)"}
{"sequence": "CCACAGAGGCUAUGCUAAATT against ACE", "median seed-adjusted z-score": 0.0874}
{"sequence": "GCCUAGAGCUAAGUACCAATT against CHUK", "median seed-adjusted z-score": -0.613}
{"sequence": "ACAAGGACUAUUACAGAUATT against PLA2G2D", "median seed-adjusted z-score": 0.361}
{"sequence": "GCAUUUUCCGCCUACCACATT against POLM", "median seed-adjusted z-score": "-1.55 (active)"}
{"sequence": "GCGUGAUCAUCGAUGUGGATT against SLC5A7", "median seed-adjusted z-score": 0.624}
{"sequence": "GGAGGAUCGUUUAGACAGATT against TCF12", "median seed-adjusted z-score": -0.16}
{"sequence": "CCUUAUCGCUAGAUGUCAATT against GRM3", "median seed-adjusted z-score": -0.401}
{"sequence": "AGAUCGCUGUCAAAACCCUTT against GFOD1", "median seed-adjusted z-score": 0.923}
{"sequence": "UCACUGUGGUGUAUUUUAATT against PDP2", "median seed-adjusted z-score": -0.0726}
{"sequence": "GGACAUGACAGCAACCUUUTT against EGR1", "median seed-adjusted z-score": 0.0836}
{"sequence": "CAGUCUUCAUUGCUACUAATT against NFE2L2", "median seed-adjusted z-score": -0.596}
{"sequence": "CUUGGAUGAUGGCAAGACATT against TCEB2", "median seed-adjusted z-score": "1.28 (active)"}
{"sequence": "GCCUAUUAUGGACAACAAUTT against IKZF2", "median seed-adjusted z-score": 0.514}
{"sequence": "CCAUCCUGAUAAGAACCCATT against DNAJA1", "median seed-adjusted z-score": -0.00548}
{"sequence": "GGAUUUGAGGGAAAACGCATT against FMO2", "median seed-adjusted z-score": -0.265}
{"sequence": "CAGAAGUUGUGCAAUCCAATT against ADAM32", "median seed-adjusted z-score": "1.75 (active)"}
{"sequence": "GGUUGCCCAUCUUACUCUATT against ZNF470", "median seed-adjusted z-score": "-1.26 (active)"}
{"sequence": "GGUUAUAUACCACCUUAUATT against QRSL1", "median seed-adjusted z-score": -0.539}
{"sequence": "GUAUAUGACUGUACACUCATT against AGPAT4", "median seed-adjusted z-score": 0.149}
{"sequence": "CCAAUACACUAGCAGUUAATT against TCP1", "median seed-adjusted z-score": "-1.02 (active)"}
{"sequence": "GAUCGGCACUUACACCUGUTT against OPHN1", "median seed-adjusted z-score": 0.692}
{"sequence": "GCAGAAAAGAACAACUUGUTT against RAB11B", "median seed-adjusted z-score": -0.857}
{"sequence": "CGUCCAUACUUACCUAAUUTT against UGT2A1", "median seed-adjusted z-score": 0.213}
{"sequence": "GAAGUAUGAAGAAGAAGUATT against KRT83", "median seed-adjusted z-score": "1.15 (active)"}
{"sequence": "GGGACAAGCUUGACAAGGUTT against TRIM62", "median seed-adjusted z-score": -0.000231}
{"sequence": "CCUUCGAGCUGCUAUUAAUTT against TLR10", "median seed-adjusted z-score": -0.363}
